High-throughput results: PubChem, National Center for Advancing Translational Sciences (NCATS)
Sampled rows, rich in hits. Any-hit rate of the full collection: about 7.3%.
FMDV antiviral – High Throughput Screening for Foot and Mouth Disease Virus Antivirals; 1.2% of 410,000 active; AID 1159524, 2015; Potency, µM (top dose mostly 57.9 µM), without a hit: at the highest dose activity change, negative = inhibition, usual class: inhibitors; FMDV antiviral cell-based qHTS; calls by dose curve; tested in HEK293T cells; note: read-out not given here; potency is the fitted concentration of half-maximal effect; nearly all actives have a fitted effect of over 45% in size
HCMV inh – qHTS Assay for inhibitors of the human cytomegalovirus (HCMV). HFF cells, HCMV-luciferase reporter, 72 h; active compounds read low. activity change, negative = inhibition, % at 57.5 µM. 4.5% of 410,000 active. AID 1259415, 2018; in the data active = activity change below about -60%; inconclusive = no clear call, values can overlap the other calls; inactive = above about -39%
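Screen run at 2 compound doses on HFFs infected with reporter HCMV, MOI 1 PFU/cell. Luciferase activity from cell lysates at 72 h post infection gave inhibition relative to buffer-only and Salinomycin wells.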
HCV inhibitor – qHTS Assay for Inhibitors of Hepatitis C Virus (HCV) | Huh7.5.1 HCVcc-Cre infection, luciferase reporter, 44 h | Potency, µM (doses to about 41.8 µM), for the others: top-dose activity change, negative = inhibition, most hits filed as inhibitors | 3.4% of 340,000 active | AID 651820, 2012; active = well fitted inhibition curve with a large enough effect; inconclusive = small, poorly fitted or top-dose-only effect, or another doubt; inactive = no such curve, though single readings can be large or run the other way; note: potency is the fitted concentration of half-maximal effect
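Whole-lifecycle infectious HCVcc-Cre system; cells 1,000/well, compound then virus (~0.5 moi) added 4 h after plating, 44 h culture. Luciferase read 15 sec following 15 min substrate incubation, room temp.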
VACV mCherry inh – qHTS for Stage-Specific Inhibitors of Vaccinia Orthopoxvirus: mCherry Reporter Primary qHTS; AID 720579, 2013; 0.63% of 310,000 active; Potency, µM (highest dose often 36.5 µM), for the others: at the highest dose activity change, negative = inhibition, usual class: inhibitors; Vaccinia virus mCherry reporter infection, fluorescence; calls by dose curve; tested in A549 cells; note: potency is the fitted concentration of half-maximal effect; nearly all actives have a fitted effect of over 35% in size
Vaccinia Venus – qHTS for Stage-Specific Inhibitors of Vaccinia Orthopoxvirus: Venus Reporter Primary qHTS; Vaccinia virus Venus reporter expression, fluorescence; AID 720580, 2013; 0.46% of 330,000 active; Potency, µM (series often up to 36.5 µM), for inactives: top-dose activity change, negative = inhibition, usual class: inhibitors; calls by dose curve; tested in A549 cells; note: potency is the fitted concentration of half-maximal effect; nearly all actives have a fitted effect of over 30% in size
The depositor's hits bear a star; i = inactive; u = inconclusive; x = not tested or not shown. % is set by controls: 0 for no effect and ±100 for the full control effect.

SMILES	FMDV antiviral	HCMV inh	HCV inhibitor	VACV mCherry inh	Vaccinia Venus
C#CCOCCOCCOCCNc1nc(N2CCN(C(=O)CCCCCCCCCCNC(=O)[C@H](CCCCN)n3cc(CCCC(=O)O)nn3)CC2)nc(N2CCN(C(=O)CCCCCCCCCCNC(=O)[C@H](CCCCN)n3cc(CCCC(=O)O)nn3)CC2)n1	0%	x	u	i	-19%
Cc1ccc(-c2c(C)nn3c(N4CCOCC4)cc(C)nc23)cc1	-12%	u	-4%	x	x
Cc1ccc(N(CC(=O)NCC2CCCO2)S(=O)(=O)c2ccccc2)c(C)c1 (stereo unspecified)	5%	u	26%	-18%	-25%
CCOC(=O)c1cc2c(C)n(-c3ccc(C)cc3)c(C)c2ccc1=O	-37%	-96*	11µM*	x	x
COCCNC(=O)C(c1cccs1)N(C(=O)Cn1nnc2ccccc21)c1ccccc1 (stereo unspecified)	14%	34	16%	-26%	-17%
CCn1c(SCC(=O)Nc2nc3ccc(OC)cc3s2)nc2c1c(=O)n(C)c(=O)n2C	u	7	4µM*	x	x
Cc1nc(N2CCN(Cc3ccc(Cl)cc3)CC2)c2oc3ccccc3c2n1	u	-39	8.9µM*	-19%	-18%
Cc1cc(O)cc2c1C(c1ccc(F)cc1)CC1(CC(C)(C)NC(=S)N1)O2 (stereo unspecified)	-22%	x	22µM*	-8%	-1%
CN(C)c1ccc(C(=O)c2ccc(O)cc2O)cc1	3%	150	-21%	u	-18%
CCC(C(=O)Nc1ccc2c(c1)OCCO2)n1c(=O)[nH]c2ccccc2c1=O (stereo unspecified)	-2%	-73*	9%	-12%	-19%
CCOc1ccc(C(C(=O)NCC2CCCO2)N(Cc2cccs2)C(=O)c2snc(C(N)=O)c2N)cc1 (stereo unspecified)	-17%	-68*	u	28%	6%
CC1=C(C(=O)OCC2CCCCC2)C(c2ccc(Cl)cc2)CC(=O)N1 (stereo unspecified)	u	u	x	-19%	-8%
Cc1cc(NC(=O)C2CCCN(S(=O)(=O)c3cn(C)cn3)C2)ccc1Br (stereo unspecified)	-10%	55	x	-15%	-11%
c1ccc(-c2cn3nc4c(nc3n2)CCCC4)cc1	5.6µM*	39	-7%	-10%	-10%
CN(C)c1ccc(N=Nc2ccccc2C(=O)OCC(=O)NCC2CCCCC2)cc1	-12%	-61*	10%	-10%	-29%
Cc1ccc(Cl)cc1N1CCN(C(=O)C2CCCN(Cc3nc(-c4cccc(Cl)c4)oc3C)C2)CC1 (stereo unspecified)	u	-69*	x	i	-9%
CC(C)C[C@H](N)c1nnc(S(=O)(=O)Cc2ccc(F)cc2)o1	22µM*	x	8%	x	-10%
COc1ccc(CNC(=O)C(c2ccc(C)o2)N(Cc2cccs2)C(=O)Cc2cccs2)cc1 (stereo unspecified)	19%	-15	11µM*	u	-25%
CC(C)(C)C(=O)/C=c1\[nH]c(=O)/c(=C\c2ccc(F)cc2)s1	-24%	33	-29%	x	11µM*
COc1ccc(-n2c(-c3ccc(Br)cc3)c[n+]3c2CCCCC3)cc1	-20%	-87*	10%	-11%	-17%
COc1ccc(NC(=O)c2c(NCc3ccc(N(C)C)cc3)sc3c2CCC3)cc1	11%	28	x	-3%	-2%
COc1cccc(Cn2cnc(-c3ccccc3OC)c2C2CC2)c1	u	-9	x	-11%	-2%
Cn1nc(C(F)(F)F)c(/C=N/OC(=O)c2ccccc2)c1Cl	-2%	20	3%	x	x
Cc1ccc(C(=O)OCn2ncc(Cl)c(Cl)c2=O)cc1	16µM*	-102*	2.5µM*	x	x
COc1ccc(OC)c(-c2nnc3n2N=C(c2ccc(OC(F)F)c(OCC4CC4)c2)CS3)c1	u	-5	x	x	x
SMILES	FMDV antiviral	HCMV inh	HCV inhibitor	VACV mCherry inh	Vaccinia Venus
COc1cccc(NC(=O)CN(c2cccc(F)c2)S(C)(=O)=O)c1	x	-13	8.9µM*	-12%	-7%
O=C(Cn1c(=O)n(Cc2ccco2)c(=O)c2c3c(sc21)CCCCC3)Nc1ccccc1	-2%	-15	-18%	i	-7%
O=c1c(-c2cccs2)nc2cnc(N3CCNCC3)nc2n1CCc1ccccc1	-17%	x	x	x	x
O=c1[nH]c(-c2ccccn2)nc2ccccc12	-15%	-106*	u	x	-17%
C[C@@H]1CN([C@@H](C)CO)C(=O)CCCn2cc(nn2)CO[C@H]1CN(C)C(=O)Nc1ccc(F)cc1	x	-8	x	x	x
CC(=O)O[C@H]1C[C@@H]2CC[C@@H]3[C@H](CC[C@]4(C)C(=O)CC[C@@H]34)[C@@]2(C)C[C@@H]1OC(C)=O	u	x	20%	2%	4%
CCCCc1c(-c2ccc(F)cc2F)ncn1CCc1ccccc1OC	-18%	u	x	u	-29%
O=C(OCCN1C(=O)c2cccc3c(N4CCOCC4)ccc(c23)C1=O)c1ccc(Cl)cc1Cl	16µM*	-29	u	u	-21%
O=C(/C=C/c1cccs1)NC(=S)NNC(=O)c1ccccc1O	-14%	-94*	22µM*	u	-8%
COc1cc(C(=O)NCC(c2ccco2)S(=O)(=O)c2cccs2)cc(OC)c1OC (stereo unspecified)	-24%	11	x	-12%	-7%
CSc1nc(NCc2ccco2)c2ccccc2n1	u	u	-26%	-28%	u
CNC(=O)[C@@H]1C[C@H](NC2CCCCCCC2)CN1Cc1cccc(OC)c1OC	-2%	x	x	-10%	-1%
Cc1ccc(NC(=O)CN2C(=O)CC(c3ccc(C)c(C)c3)=Nc3ccccc32)cc1	12%	6	x	-7%	-8%
CC(C)C(=O)NC(c1ccc(N(C)C)cc1)c1ccc2cccnc2c1O (stereo unspecified)	x	x	x	4µM*	u
Cc1cc(Cl)ccc1OCC(=O)N1CCC(c2nc3ccccc3o2)CC1	u	u	x	1%	-3%
Nc1ccc(C2(c3ccc(N)cc3)c3ccccc3-c3ccccc32)cc1	u	-91*	8.9µM*	u	u
CCOC(=O)C1(C(=O)OCC)N=C(c2ccccc2)C=C1c1ccccc1	x	-33	x	x	x
COc1ccc(C2C(C#N)=C(N)Oc3cc(N)ccc32)cc1 (stereo unspecified)	9%	-12	-3%	x	x
CC(C)(C)N(Cc1ccccc1)C(=O)CN1C(=O)NC2(CCCCCC2)C1=O	-25%	-61*	1%	x	x
CCCC(=O)Oc1ccccc1C1SCc2cc(C)c(C)cc2CS1	-18%	-60*	-26%	-1%	-14%
OC(c1ccc2c(c1)CN(Cc1cccn1-c1cccnc1)CCO2)C1CCCCC1 (stereo unspecified)	2%	x	x	-27%	-14%
COc1ccc(/C=C/C(=O)c2c(O)n(CCC3=CCCCC3)c(=O)[nH]c2=O)cc1	35µM*	-39	4%	-10%	-6%
